According to the supplement of paper PMC6555819:

How the values were obtained:
Assay in all cases: PBM binding z-score (relative to random genomic background probes); higher = stronger binding; sequences stand for … in GC…GCGATTGACAGCGTAGAATGAAGG
[1] = tested on: RARb homodimer (NR concentration 270 nM)
Method in brief: (§1)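 Binding z-scores were set against random background probes. The data came from custom Agilent 4×180K protein-binding microarrays carrying double-stranded probes with 34-nt variable regions, incubated 1 h with ligand-free nuclear receptor dimers. Partner-specific antibodies detected binding, and scanned fluorescence was regression-normalized.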

[2] = tested on: RARg:RXRa (NR concentration 270 nM, RXRa partner concentration 90 nM)
Method in brief: as §1

[3] = tested on: RARg homodimer (NR concentration 270 nM)
Method in brief: as §1

[4] = tested on: RXRa DBDmut IVT, anti-RXR (DBD mutation: RXRa K156A/R161A, NR concentration 90 nM)
Method in brief: as §1

[5] = tested on: RXRa homodimer (NR concentration 180 nM)
Method in brief: as §1

[6] = tested on: THRa:RXRa (NR concentration 90 nM, RXRa partner concentration 90 nM)
Method in brief: as §1

[7] = tested on: THRa homodimer (NR concentration 90 nM)
Method in brief: as §1

[8] = tested on: VDR homodimer (NR concentration 270 nM)
Method in brief: as §1

Sequence	PBM binding z-score [1]	PBM binding z-score [2]	PBM binding z-score [3]	PBM binding z-score [4]	PBM binding z-score [5]	PBM binding z-score [6]	PBM binding z-score [7]	PBM binding z-score [8]
GCTGCTAGGTAAGGTTGGTCAGCTAACGGGTACG	0.738	-0.277	-0.313	-0.185	-0.296	0.277	-0.184	-0.0228
CTATGTAGGTTAAGGGGGTTATTCAGTTTGAAAG	2.15	2.55	1.56	1.43	2.57	2.53	1.4	3.24
CCGAGTAGGTTACGAAGGGGCATTCAGTGCGAAT	1.42	1.22	1.2	0.309	0.781	2.26	-0.808	1.23
CCTACTGGGCCATTCAGAGGTCACTGATCATATG	4.51	4.5	3.57	0.354	3.71	3.48	1.72	1.85
ACTAGCAGGCCAAGAGTCACTCAAGATTAGTCCG	0.0309	0.304	0.413	-0.426	0.599	0.162	-0.533	-0.0236
TTACCAAGGTGAAAGGTCGTTGAGGCACGCCTTG	2.61	4.52	2.03	0.589	6.39	3.49	0.818	1.32
TCAAGTAGGTTACGGGGGCATTCAGGGATGAAGA	2.65	3.75	3.05	2.81	3.19	3.8	2.1	4.17
CCTACTGGGCCACGAAAGGTAATTGATTCAGTGA	0.322	0.0783	0.352	-0.464	-0.00441	1.11	-0.00813	-0.234
CCTTACGGGTCTCTCCAGGTTATAGCATCGGAGT	0.324	0.139	0.231	-0.347	0.0573	3.09	0.346	0.105
CTATGTAGGTTAAGTGGGTCATTCAGTTTGAAAG	2.4	1.97	1.95	0.703	1.73	1.97	0.347	2.29
CCTACTGGGCCAAAGGTCATTGACTCCAATGCTC	4.46	5.6	4.61	1.6	6.03	3.38	0.707	1.82
GACACAGGGTCAGCTAGAGGCCAGAGTATGGAAA	3.17	6.46	4.41	1.3	4.1	3.1	-0.0446	0.591
ACTAGTTGTTCAGCTGAGGTCACACACAATTCGG	4.34	3.72	3.35	1.54	4.16	4.65	5.2	2.84
CAAAATAGGTCAAGAGGTCAAAGTCCGCTTCCCG	6.03	8.39	7.82	2.72	8.82	4.28	1.76	3.91
CGAACTAGGTCACCAGGACGGTGAAGAGGTTGGA	3.1	4.28	5.25	0.756	3.01	3.04	0.961	0.435
TAGCCTCGGTCATTCAGGGGCCAGTATAGAAAGC	2.44	3.5	3.37	-0.617	0.151	1.46	-0.717	-0.088
CCGAGTAGGTTAGGAGGGGGCATTCAGTGCGAAT	2.05	2.89	2.76	1.76	1.87	3.46	1.44	4.12
TCTTGTAGATCAAAGCTTAAGAAAGCCGAAGCCT	-0.931	-0.422	-0.665	0.503	-0.173	-0.444	-1.01	-0.74
GCTCGGGGGACAAGGTCAGAGCTTTGTCCGTAGA	3.12	4.71	4.55	1.43	3.63	3.48	1.91	1.47

Sequence	PBM binding z-score [1]	PBM binding z-score [2]	PBM binding z-score [3]	PBM binding z-score [4]	PBM binding z-score [5]	PBM binding z-score [6]	PBM binding z-score [7]	PBM binding z-score [8]
ATATGTAGGTTACATCGGGGTCATTCAGGCTATG	4.16	5.65	3.14	2.56	6.42	4.32	3.16	6.17
TGAATGAGGTTTAAGATCAGGGAACGTGGCGTCG	-0.403	0.0866	0.0198	-0.0681	0.388	0.0282	-0.624	-0.231
TCGAGTAGGTTACGGGAGCATTCAGGGATGAAGA	-0.0117	0.484	0.553	-0.267	0.792	1.89	-0.885	-0.591
CTATCTAGGTTAAGGGGGTCATTCAGTTTGAAAG	3.94	5.18	4.36	2.55	5.74	3.91	2.14	7.21
CGTCAAAGCTCAACTAAGGTAACGTAAAGCACGC	0.161	0.118	0.236	0.155	-0.0326	3.64	1.57	-0.205
CCTAGTTGGTCAAGGTAACACACGCTATAGGTAC	1.22	0.88	1.36	0.599	0.724	1.85	1.57	0.864
ATATGTAGGTTAGGTTCATTCAGAAAGTAGGGAA	1.29	1.47	1.35	3.43	2.17	1.8	0.787	5.47
GCTGCTCGGTCAACTGATGGTCAGCTAAAGCTCG	2.15	2.42	3.21	-0.121	-0.0356	0.0227	-0.551	-0.439
TCGAGTAGGTTACGGGGGCATTCTGGGATGAAGA	2.05	3.25	2.19	1.74	2.52	3.32	1.3	3.52
ATGTGTAGGTTAGGGTCATTCAGAAAGTAGGGAA	3.9	4.4	3.74	2.52	5.52	4.17	3.9	4.18
CGAACAAGGTCAAAGGACAGTGAAAGGCGACGTA	3.95	5.92	5.92	3.59	5.76	3.57	1.54	2.26
TCGAGTAGGTTTCGGGGGCATTCAGGGATGAAGA	1.5	2.01	1.38	1.48	1.5	3.54	1.69	3.56
ATATGTAGGTTAGGGTCGTTCAGAAAGTAGGGAA	2.05	1.69	1.16	1.52	2.44	2.85	1.95	2.55
GCATACGGGTCAAAGGTTATAGCATGAATAGAAT	3.26	6.95	4.87	2.46	9.53	3.81	-0.445	1.56
CCGAGTAGGTTACGAGGGGGCATTCATTGCGAAT	2.05	3.01	2.09	1.21	2	3.7	0.405	2.02
TCTAGTTGGTTACGGAGGTCACACACGACGGGTA	3.79	4.2	3.66	1.12	4.33	3.52	2.49	3.21
ATATGTAGGTTAGGGTCATTCAGAAAGTAGGGAA	3.49	4.11	3.21	2.68	5.53	3.97	3.55	4.01
CCGTGTAGGTTACGAGGGGGCATTCAGTGCGAAT	2.58	3.76	3.23	1.74	2.46	4.03	1.23	3.94
AGTCATAGTTCACTAGGTAACGTAAGATTCAGCT	2.32	2.32	2.72	1.82	1.6	1.11	0.171	0.797

Sequence	PBM binding z-score [1]	PBM binding z-score [2]	PBM binding z-score [3]	PBM binding z-score [4]	PBM binding z-score [5]	PBM binding z-score [6]	PBM binding z-score [7]	PBM binding z-score [8]
ATATCTAGGTAAAAGTTCAGTGAATCCCGAGGAT	2.58	2.11	2.05	0.832	1.62	1.38	0.52	2.01
GCTATTAGGTGAAAGGGCAACCGAATGATTCTCG	2.47	2.34	1.75	0.924	2.35	2.04	0.498	0.381
CCTAGTGGGCCAAAGGTCATTGATTCCAATGCTC	4.6	5.89	4.92	1.92	6.9	3.22	0.756	3.23
ATATGTAGGTTAGGGTCATTCATAAAGTAGGGAA	3.59	4.05	3	2.76	5.31	4.21	3.65	4.32
TAGCCTAGGTCATTGGACCAGTATAGTACGCATC	2.73	3.97	4.37	1.43	3.1	2.85	0.854	1.54
AGAATGAGGTTAAGATTAGGGAAACAGAATACAT	0.693	1.98	1.56	1.13	2.57	2.63	0.72	0.435
CGAACTAGGTCACCAGGACAGTGAAGAGGTTGGA	3.32	4.52	5.42	1.45	3.39	3.28	1.95	0.49
ATCGAAAGGTCGACGAGTTGAGTATACACCGTTT	2.63	3.88	4.05	1.46	4.2	2.24	-0.136	2.1
CCGAGTAGCTTACGAGGGGGCATTCAGTGCGAAT	1	1.05	0.544	1.5	0.627	1.8	-0.07	2.86
CCTACTGGGCCAAGGTCATAGATCAGTCAAAGCA	3.17	3.62	2.88	0.741	3.51	3.38	2.25	1.92
ACTAGAAGGCCAAGGGTCACTCAAGATTAGTCCG	3.97	4.79	4.33	0.883	4.57	2.87	0.528	1.92
CGAACTAGGACAAAGGACAGTGAAAGGCGACGTA	0.856	0.618	1.24	-0.1	0.0792	0.519	-0.508	-0.415
CGAACTAGGTCCCCAGGACAGTGAAGAGGTTGGA	-0.127	-0.281	-0.0988	-0.51	-0.31	0.965	0.258	-0.533
ATGTGTAGGTTACATCCGGGTCATTCAGGCTATG	3.32	3.75	2.19	0.811	2.95	3.94	2.75	3.1
ATATGTAGGTTCGGGTCATTCAGAAAGTAGGGAA	2.51	2.82	2.25	2.71	3.45	3.7	2.82	4
CGAACTAGGTCAAAGGACAGTGTAAGGCGACGTA	3.11	4.01	4.55	1.32	3.01	2.9	0.826	0.391
CCGAGTAGGTAACGAGGGGGCATTCAGTGCGAAT	1.62	1.9	1.27	0.932	1.21	2.73	0.519	3.01
CCTAGTTGGCCAAGGTCACACACGCTATAGGTAC	4.08	4.16	4.16	2.02	4.27	3.96	3.61	3.38
CCGAGTAGGTCACGAGGGGGCATTCAGTGCGAAT	4.35	6.3	6.32	2.29	5.11	4.54	0.959	3.61
